The full list was thinned out, with hits kept by preference.
GIRK2 act = Activators of human GIRK2-containing channels. 34,000 tested, under 10 active. HEK293 GIRK2/NPY4 cells, thallium flux fluorescence. activation (% efficacy), % for hits at 37.5 µM;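 active means primary screen hit, no activity in plain HEK293 cells, and in GIRK2-only cells above 5% efficacy rising with concentration; inactive means the rest, including fluorescent compounds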;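 further: efficacy is normalized control-subtracted fluorescence 15 s after thallium addition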
GluA2 TARP mod = modulators of AMPA receptor GluA2-stargazin complexes; HEK293 GluA2+stargazin, membrane potential dye (FDSS), glutamate EC50; hits were called plate by plate, in both directions; calls only at 30 µM; hit rate 3.5% among 40,000;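 active means any of four per-well response measures lying three or more SD from its plate-wide compound average, in either direction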
Target sequence (O88602 whole entry, looked up): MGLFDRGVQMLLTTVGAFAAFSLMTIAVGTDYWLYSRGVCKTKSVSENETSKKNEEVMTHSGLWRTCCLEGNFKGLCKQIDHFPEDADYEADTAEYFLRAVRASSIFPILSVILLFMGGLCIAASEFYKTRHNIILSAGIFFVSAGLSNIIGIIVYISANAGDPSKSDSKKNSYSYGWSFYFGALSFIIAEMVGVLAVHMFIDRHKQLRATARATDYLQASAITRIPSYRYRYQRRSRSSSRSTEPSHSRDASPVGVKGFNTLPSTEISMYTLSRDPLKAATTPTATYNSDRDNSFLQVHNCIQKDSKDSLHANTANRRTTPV
Target sequence (P19491 whole entry, looked up): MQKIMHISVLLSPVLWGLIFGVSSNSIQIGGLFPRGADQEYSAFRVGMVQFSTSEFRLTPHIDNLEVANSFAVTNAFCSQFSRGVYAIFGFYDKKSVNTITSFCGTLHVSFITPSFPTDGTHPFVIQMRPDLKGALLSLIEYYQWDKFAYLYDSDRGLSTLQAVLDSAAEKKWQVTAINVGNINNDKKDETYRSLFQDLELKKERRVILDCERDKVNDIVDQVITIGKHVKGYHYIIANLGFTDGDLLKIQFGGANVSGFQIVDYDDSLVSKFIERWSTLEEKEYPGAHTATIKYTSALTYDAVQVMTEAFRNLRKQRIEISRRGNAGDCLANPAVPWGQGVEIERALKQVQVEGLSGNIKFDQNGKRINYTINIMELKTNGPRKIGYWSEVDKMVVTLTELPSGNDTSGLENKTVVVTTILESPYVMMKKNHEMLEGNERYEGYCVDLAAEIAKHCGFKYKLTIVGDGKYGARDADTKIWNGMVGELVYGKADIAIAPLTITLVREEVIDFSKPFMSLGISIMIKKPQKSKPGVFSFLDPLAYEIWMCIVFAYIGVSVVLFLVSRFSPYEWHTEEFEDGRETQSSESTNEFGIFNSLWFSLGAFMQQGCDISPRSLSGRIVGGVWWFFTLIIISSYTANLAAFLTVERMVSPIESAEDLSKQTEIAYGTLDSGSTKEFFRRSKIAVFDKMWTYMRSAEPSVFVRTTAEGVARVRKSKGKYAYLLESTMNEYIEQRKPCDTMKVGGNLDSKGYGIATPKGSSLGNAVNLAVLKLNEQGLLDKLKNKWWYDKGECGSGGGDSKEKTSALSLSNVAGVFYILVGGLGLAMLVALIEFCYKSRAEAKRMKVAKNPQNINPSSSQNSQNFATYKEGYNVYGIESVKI
An asterisk follows results filed as active; i = inactive; / = no result given; + = active, no number.

SMILES	GIRK2 act	GluA2 TARP mod
COc1ccc(-c2csc(NC(=O)c3ccc(S(=O)(=O)C(C)C)cc3)n2)cc1OC	/	i
COc1ccc(C2(CNC(=O)C3CCN(S(C)(=O)=O)CC3)CCCC2)cc1	i	+
C=CCNC(=O)c1snc(-c2cccc(F)c2)c1N	i	/
CCCC(=O)Nc1ccc(C(=O)NCCNC(=O)c2ccccc2OC)cc1	i	i
O=c1ccc(-c2ccccc2)nn1CCCNS(=O)(=O)c1ccc2c(c1)CCCC2	i	+
O=C(NNC(=O)c1cc2ccccc2oc1=O)c1ccc(=O)n(Cc2ccccc2)c1	i	+
CCOC(=O)c1csc(NC(=O)c2ccc(=O)n(Cc3cccc(F)c3)n2)n1	i	+
O=C(NCCc1ccccc1)Nc1ccc(N2CCCS2(=O)=O)cc1	i	i
Cc1cc(NC(=O)CCSc2ccccc2)n(C)n1	i	/
Cc1cc(N(C)C)nc(NCCNC(=O)c2ccc(Br)o2)n1	i	/
CS(=O)(=O)c1ccc2nc(NC(=O)Cn3cccn3)sc2c1	i	i
CCOC(=O)c1ccccc1NC(=O)CSc1c(CC(C)C)cnc2c1c(=O)n(C)c(=O)n2C	/	+
COc1cccc2sc(NC(=O)c3cc(C)nn3C)nc12	i	+
Cc1nnc(C2CCN(CC(=O)Nc3cccc(Cl)c3Cl)CC2)s1	i	i
CCN(C(=O)C1CCN(c2ccc(-c3ccccc3OC)nn2)CC1)C1CCCCC1	i	+
COc1ccc(S(=O)(=O)c2c(C)cc(C)n(CC(=O)Nc3cc(OC)ccc3OC)c2=O)cc1	i	i
O=C(NCC1CCN(Cc2ccco2)CC1)C(=O)Nc1ccc(F)cc1F	i	i
COc1cccc(S(=O)(=O)NCC(O)(c2ccccc2)C2CC2)c1 (stereo not drawn)	i	i
Cc1c(Cl)cccc1S(=O)(=O)NCC(O)c1ccsc1 (stereo not drawn)	i	i
Cn1cccc1C(CNC(=O)COc1ccccc1F)N1CCCCCC1 (stereo not drawn)	i	i
COc1ccc(C)cc1-n1c(-c2ccccc2)cn2c3c(=O)n(CC(C)=O)c(=O)n(C)c3nc12	i	i
Fc1cccc(Nc2nc(N3CCCCC3)c3[nH]cnc3n2)c1	i	i
OCCN1CCN(c2cc(-c3ccccc3)nc3c(-c4ccccc4)cnn23)CC1	i	i
Clc1ccccc1-n1ncc2c1ncn1nc(-c3ccncc3)nc21	i	i
CC(=O)c1cccc(NC(=O)CSc2ccc(NC(=O)c3cccc(F)c3)nn2)c1	i	i
SMILES	GIRK2 act	GluA2 TARP mod
O=C(C(=O)N1CCN(c2ncnc3c2nnn3-c2ccccc2)CC1)c1c[nH]c2ccccc12	/	i
Cc1cccn2c(=O)c(C=NCCO)c(NCc3ccco3)nc12	/	+
Cc1nc(N2CCN(CCO)CC2)nc(Nc2ccc(F)cc2)c1[N+](=O)[O-]	i	+
O=C(NCc1ccc(Cl)cc1)N1CCN(C(=O)c2cnn3ccccc23)CC1	i	i
O=C(Cc1ccc(Cl)cc1)NCCCCN1CCOC(c2ccccc2)C1 (stereo not drawn)	i	/
CCOc1nn(CC)cc1-c1nnc(SCc2cc(OC)cc(OC)c2)n1C	i	i
CC(C)N1CCc2c(sc(NC(=O)c3ccn(C)n3)c2C(N)=O)C1	i	i
O=C(Nc1nc(-c2ccncc2)cs1)C1CCCN(S(=O)(=O)c2cccs2)C1 (stereo not drawn)	/	i
CSc1ncccc1C(=O)N1CCC(CNC(=O)c2ccc(Cl)s2)CC1	i	i
O=C(Cc1ccc(-c2ccccc2)cc1)Nc1cccc(N2CCCC2=O)c1	i	i
COc1ccc(-c2ccc3c(N)c(-c4ccc(C#N)cc4)sc3n2)cc1	i	+
CCCNC(=O)Cn1nc2c(c1NC(=O)C1(c3ccc(Cl)cc3)CCCC1)CSC2	i	i
COc1c2c(cc3c1C(CC(=O)c1ccccc1)N(C)CC3)OCO2 (stereo not drawn)	/	+
Cc1cc(C(=O)NCC2(O)CCOCC2)no1	i	/
Cc1cccc2sc(N(CCN3CCOCC3)C(=O)c3ccc([N+](=O)[O-])o3)nc12	i	+
Cc1c(C)n2c3c(=O)n(CC(=O)OCc4ccccc4)c(=O)n(C)c3nc2n1C1CCCC1	i	i
CC(O)CNC(=O)C(=O)Nc1ccc(Cl)cn1 (stereo not drawn)	/	i
CCN1C(=O)C(CC(=O)Nc2ccc(OC)cc2)SC1=NS(=O)(=O)c1ccc(C)cc1 (stereo not drawn)	i	/
COc1ccccc1-c1nnc(NC(=O)Cc2ccc(S(C)(=O)=O)cc2)o1	/	+
O=C(Nc1ccc(-n2cnnn2)cc1)C1CC(=O)N(c2ccccc2)C1 (stereo not drawn)	i	i
CSc1ccccc1NC(=O)c1ccc(=O)n(Cc2ccccc2Cl)c1	i	+
O=C(COc1ccc2ccccc2c1)NCC(O)c1ccc(C(F)(F)F)cc1 (stereo not drawn)	i	/
COc1ccc(Nc2cc(C)nc(-n3cc([N+](=O)[O-])cn3)n2)cc1	i	i
COc1cc(/C=C2\SC(=S)N(c3ccc(C(=O)O)c(O)c3)C2=O)ccc1O	/	+
CCOc1c(C)cc(S(=O)(=O)Nc2ccc3c(c2)N(C(=O)C(C)(C)C)CC3)cc1C	i	i
SMILES	GIRK2 act	GluA2 TARP mod
COc1ccc(C(=O)Nc2ccc(N3CCCC3=O)cc2)cc1	i	+
O=C(NCC(c1cccnc1)N1CCN(Cc2ccccc2)CC1)Nc1ccccc1Cl (stereo not drawn)	i	i
COCCn1c(CN(C)C(=O)OC)nc2ccccc21	/	i
CCc1ccccc1NC(=O)Cn1c(=O)n(C2CC2)c(=O)c2nscc21	i	+
CC(NC(=O)Cc1csc(SCC(=O)c2ccc3c(c2)OCO3)n1)c1ccccc1 (stereo not drawn)	i	/
COc1cc(S(=O)(=O)n2cccn2)c(C)cc1Br	i	i
CCc1c(C#N)c(SCC(=O)NCc2ccc3c(c2)OCO3)nc2c1C(=O)CC(C)(C)C2	i	+
COc1cc([N+](=O)[O-])ccc1NC(=O)C(C)N1C(=O)c2ccccc2S1(=O)=O (stereo not drawn)	/	i
O=C(Nn1cnc2c(cnn2-c2ccccc2)c1=O)c1cc(=O)c2ccccc2o1	i	i
CCNC(=O)CSc1nc(-c2ccccc2)c(NC(=O)CCc2ccc(OC)cc2)s1	i	i
COc1ccc(-c2noc(CSc3nc4ccccc4c(=O)n3Cc3ccco3)n2)cc1OC	/	+
Cc1ccc(S(=O)(=O)Nc2ccccc2C(=O)Nc2ccc(C)cc2C(=O)c2ccccc2)cc1	/	i
COc1ccc(S(=O)(=O)N2CCN(c3ccc(Nc4cccc(C)n4)nn3)CC2)cc1Cl	i	+
CN(C)C(=O)Cc1ccc(NS(=O)(=O)c2ccc(Cl)s2)cc1	i	i
Cc1cccc(-n2ncc3c(=O)[nH]c(-n4nc(C)cc4NC(=O)C4CC4)nc32)c1	i	i
COc1ccccc1CCNC(=O)CC1CCCCN1S(=O)(=O)c1ccc(C)cc1 (stereo not drawn)	/	+
COc1cc(NC(=O)c2n[nH]nc2Nc2cccc(Cl)c2)cc(OC)c1	i	+
CCCCN(C(=O)c1cc2c(=O)n(C)c(=O)n(C)c2s1)c1ccccc1	i	+
CSCCC(C)(O)CNS(=O)(=O)c1ccc(Cl)s1 (stereo not drawn)	i	+
CS(=O)(=O)N1CCCc2ccc(NC(=O)Nc3ccc(Cl)cc3)cc21	i	/
CCN(CC)C(=O)Cn1cc(C(=O)C(=O)N(Cc2ccccc2)C(C)C)c2ccccc21	/	+
CCCNC(=O)CCCCn1c(=O)c2ccccc2n(CC(=O)Nc2ccccc2Cl)c1=O	i	+
Cn1c(=O)c2c(SCC(=O)NC(C)(C)C)ccnc2n(C)c1=O	i	i

Source: PubChem BioAssay (several laboratories)
